# Test results published in the antibiotic and cytotoxicity screens of Wong et al. (2023).
# In all, about 39,000 compounds went through this assay and about 1,500 (3.8%) were called active. For the sample, actives were picked, then their nearest neighbours and some compounds at random.
# System: HSkMC (human skeletal muscle cells)
# Assay: cytotoxicity call (relative viability < 0.9)
# Settings: 10 µM
row,SMILES,cytotoxicity call
1,C[C@H](CO)N1C[C@H](C)[C@H](CN(C)S(=O)(=O)c2ccc(Cl)cc2)OCCCC[C@H](C)Oc2ccc(NC(=O)Nc3ccc(C(F)(F)F)cc3)cc2C1=O,inactive
2,C[C@H](CO)N1C[C@H](C)[C@@H](CN(C)Cc2ccc(-c3ccccc3)cc2)Oc2ccc(NS(=O)(=O)c3ccccc3)cc2C1=O,inactive
3,CC(=O)N1Cc2cc(C(=O)NCc3cccc(F)c3)nc(-c3cccc(C4=CCCCC4)c3)c2[C@H]1CCO,active
4,CO[C@@H]1[C@H](O[P@@](=O)(OC[C@H]2O[C@@H](n3cnc4c(N)ncnc43)C[C@@H]2O)SCOC(=O)OC(C)C)[C@@H](CO)O[C@H]1n1ccc(=O)[nH]c1=O,inactive
5,COc1ccc2c3c([nH]c2c1)[C@H](CO)N(Cc1ccc(cc1)Cl)C[C@]13CN(CCc2ccccc2)C1,active
6,C[C@H](CO)N1C[C@H](C)[C@@H](CN(C)Cc2ccc(Cl)c(Cl)c2)Oc2ccc(NS(=O)(=O)c3ccc(F)cc3)cc2C1=O,inactive
7,C/C=C1\[C@@H](O[C@H]2O[C@@H](CO)[C@@H](O)[C@@H](O)[C@@H]2O)OC=C(C(=O)OC)[C@H]1CC(=O)OC[C@H]1[C@H](C)[C@H](OC(=O)C[C@@H]2C(C(=O)OC)=CO[C@H](O[C@H]3O[C@@H](CO)[C@@H](O)[C@@H](O)[C@@H]3O)/C2=C\C)C[C@@H]1[C@H](CO)COC(=O)C[C@@H]1C(C(=O)OC)=CO[C@@H](O[C@H]2O[C@@H](CO)[C@@H](O)[C@@H](O)[C@@H]2O)/C1=C\C,inactive
8,COc1ccc(S(=O)(=O)Nc2ccc3c(c2)C(=O)N([C@H](C)CO)C[C@@H](C)[C@H](CN(C)Cc2ccc(C(F)(F)F)cc2)OCCCC[C@H](C)O3)cc1,inactive
9,C[C@H]1CN([C@@H](C)CO)C(=O)Cc2cc(NC(=O)c3ccncc3)ccc2O[C@H]1CN(C)S(=O)(=O)c1ccc(F)cc1,inactive
10,C[C@H](CO)N1C[C@H](C)[C@@H](CN(C)CC2CCCCC2)OCCCC[C@H](C)Oc2ccc(NC(=O)Nc3cccc4ccccc34)cc2C1=O,inactive
11,Nc1nc(F)nc2c1ncn2[C@@H]1O[C@H](COP(=O)(O)O)[C@@H](O)[C@@H]1O,inactive
12,Fc1ccccc1-c1nc2ccn(Cc3ccc(-c4ccc(C(F)(F)F)cc4C(F)(F)F)nn3)cc-2n1,active
13,C[C@@H]1CN([C@@H](C)CO)C(=O)c2c(c3ccccc3n2C)-c2ccccc2CO[C@H]1CN(C)S(=O)(=O)c1cn(C)cn1,inactive
14,Cc1noc(C)c1NC(=O)Nc1ccc2c(c1)C(=O)N([C@H](C)CO)C[C@@H](C)[C@@H](CN(C)S(=O)(=O)c1c(C)noc1C)O2,inactive
15,Cc1ccc(S(=O)(=O)Nc2ccc3c(c2)C(=O)N([C@@H](C)CO)C[C@H](C)[C@@H](CN(C)Cc2ccc(C(F)(F)F)cc2)OCCCC[C@@H](C)O3)cc1,active
16,C[C@H](CO)N1C[C@H](C)[C@H](CN(C)C(=O)Nc2ccc(F)cc2)OCCCC[C@H](C)Oc2ccc(NC(=O)Cc3ccccc3)cc2C1=O,inactive
17,CC(C)=CCc1c(O)cc2oc(C)cc(=O)c2c1O,inactive
18,C[C@H]1CN([C@@H](C)CO)C(=O)Cc2cc(NC(=O)Nc3ccc(C(F)(F)F)cc3)ccc2O[C@@H]1CN(C)Cc1ccc(Cl)c(Cl)c1,inactive
19,C[C@H]1CN([C@@H](C)CO)C(=O)c2cc(NS(=O)(=O)c3ccccc3)ccc2O[C@H]1CN(C)Cc1ccc(-c2ccccc2)cc1,inactive
20,C[C@H]1CN([C@@H](C)CO)C(=O)c2cccc(NS(=O)(=O)c3cccs3)c2O[C@@H]1CN(C)Cc1ccc(Oc2ccccc2)cc1,inactive
21,C[C@H](CO)N1C[C@H](C)[C@H](CN(C)C(=O)c2cnccn2)Oc2ncc(-c3cccc(C#N)c3)cc2C1=O,inactive
22,C[C@@H]1CN([C@@H](C)CO)C(=O)Cc2cc(NC(=O)Nc3cccc4ccccc34)ccc2O[C@@H]1CN(C)S(=O)(=O)c1cccs1,inactive

row,SMILES,cytotoxicity call
1,CC(=O)N1CCO[C@H]2CCN(C(=O)c3cn(C)cn3)C[C@H]21,inactive
2,C[C@H](CO)N1C[C@H](C)[C@H](CN(C)Cc2ccc(Oc3ccccc3)cc2)Oc2ccc(NS(=O)(=O)c3ccc(Cl)cc3)cc2C1=O,inactive
3,O=C(C[C@@H]1CC[C@@H]2[C@H](COC[C@@H](O)CN2C(=O)Nc2ccc(F)cc2)O1)NCCCN1CCOCC1,inactive
4,COC(=O)c1c(C(=O)OC)c2n(c(=O)c1-c1ccccc1)[C@@H]1c3ccccc3O[C@@](COCc3ccc(OC)cc3)([C@@H]1CO[Si](C)(C)C(C)(C)C)N2C,inactive
5,C[C@H](CO)N1C[C@H](C)[C@@H](CN(C)C(=O)c2ccncc2)OCCCC[C@H](C)Oc2ccc(NS(C)(=O)=O)cc2C1=O,inactive
6,CC(C)=CCCC(C)=CCO,inactive
7,C[C@H]1CCCCO[C@H](CN(C)Cc2ccc(C(F)(F)F)cc2)[C@@H](C)CN([C@@H](C)CO)C(=O)c2cc(NC(=O)Nc3ccc(C(F)(F)F)cc3)ccc2O1,inactive
8,C[C@@H]1CN([C@@H](C)CO)C(=O)Cc2cc(NC(=O)Nc3ccc(F)cc3)ccc2O[C@@H]1CN(C)Cc1ccc(C(F)(F)F)cc1,active
9,COc1ccc(S(=O)(=O)N(C)C[C@H]2Oc3ncc(C#CC4(O)CCCC4)cc3C(=O)N([C@H](C)CO)C[C@H]2C)cc1,inactive
10,C[C@H]1CN([C@@H](C)CO)C(=O)c2ccccc2-c2ccccc2CO[C@H]1CN(C)Cc1ccc(Oc2ccccc2)cc1,inactive
11,C[C@@H]1CCCCO[C@@H](CN(C)Cc2ccc(C(=O)O)cc2)[C@H](C)CN([C@H](C)CO)C(=O)c2cc(NC(=O)NC3CCCCC3)ccc2O1,inactive
12,CC(=O)OCC(=O)C12OC3(CCCC3)OC1CC1C3CCC4=CC(=O)C=CC4(C)C3(F)C(O)CC12C (centres undefined),inactive
13,C[C@H](CO)N1C[C@H](C)[C@H](CN(C)C(=O)Nc2ccccc2)Oc2c(NC(=O)Nc3cccc4ccccc34)cccc2C1=O,inactive
14,C[C@@H]1CN([C@H](C)CO)C(=O)Cc2cc(NC(=O)Nc3ccccc3)ccc2O[C@@H]1CN(C)Cc1ccc(Cl)c(Cl)c1,active
15,C[C@@H]1CN([C@H](C)CO)C(=O)c2cc(NC(=O)Cn3cnnn3)ccc2O[C@@H]1CN(C)Cc1ccc(C(F)(F)F)cc1,inactive
16,O=C(CN1CCOCC1)N[C@H]1CC[C@H](CCNC(=O)Nc2cc(F)ccc2F)O[C@H]1CO,inactive
17,C[C@@H]1CCCCO[C@@H](CN(C)Cc2ccccc2)[C@H](C)CN([C@@H](C)CO)C(=O)c2cc(NC(=O)Cc3ccccc3)ccc2O1,inactive
18,C[C@H]1CN([C@@H](C)CO)S(=O)(=O)c2ccc(C#CC3CC3)cc2O[C@@H]1CN(C)Cc1ccc(F)cc1,active
19,O=C(O)C[C@@H]1CC[C@H]2[C@@H](COC[C@H](O)CN2S(=O)(=O)c2ccc(F)cc2)O1,inactive
20,C[C@@H]1CCCCO[C@H](CN(C)S(=O)(=O)c2ccc(F)cc2)[C@@H](C)CN([C@H](C)CO)C(=O)c2cc(NC(=O)Nc3ccc(C(F)(F)F)cc3)ccc2O1,inactive
21,C[C@@H]1CN([C@H](C)CO)C(=O)c2cc(NC(=O)Nc3ccccc3)ccc2O[C@@H](C)CCCCO[C@H]1CN(C)Cc1ccncc1,inactive
22,C[C@@H]1CCCCO[C@H](CN(C)Cc2ccc(C(F)(F)F)cc2)[C@@H](C)CN([C@@H](C)CO)C(=O)c2cc(NS(=O)(=O)c3ccc(F)cc3)ccc2O1,inactive

row,SMILES,cytotoxicity call
1,C[C@H]1CN([C@@H](C)CO)C(=O)Cc2cc(NS(=O)(=O)c3ccc(Cl)cc3)ccc2O[C@H]1CN(C)S(=O)(=O)c1cn(C)cn1,inactive
2,O=C(C[C@H]1CC[C@H]2[C@@H](COC[C@H](O)CN2C(=O)c2ccccc2)O1)N1CCOCC1,inactive
3,C[C@H]1CN([C@@H](C)CO)C(=O)Cc2cc(NC(=O)Nc3ccc(C(F)(F)F)cc3)ccc2O[C@H]1CN(C)Cc1ccc2c(c1)OCO2,active
4,C[C@@H]1CN([C@H](C)CO)C(=O)Cc2cc(NS(C)(=O)=O)ccc2O[C@@H]1CN(C)S(=O)(=O)c1ccc(F)cc1,inactive
5,O=C(C[C@H]1C[C@H]2c3cc(NC(=O)c4ccc5c(c4)OCO5)ccc3O[C@H]2[C@@H](CO)O1)NCc1cccnc1,inactive
6,COc1ccccc1S(=O)(=O)N[C@H]1CC[C@H](CCNC(=O)C2CCOCC2)O[C@H]1CO,inactive
7,C[C@@H]1CN([C@@H](C)CO)C(=O)c2cc(N(C)C)ccc2O[C@@H](C)CCCCO[C@@H]1CN(C)C(=O)Nc1cccc2ccccc12,inactive
8,C[C@H]1CN([C@@H](C)CO)C(=O)c2cc(NS(=O)(=O)c3ccc(F)cc3)ccc2O[C@@H]1CN(C)Cc1ccc(Cl)c(Cl)c1,active
9,C[C@H]1CCCCO[C@H](CN(C)Cc2ccc(C(F)(F)F)cc2)[C@@H](C)CN([C@@H](C)CO)C(=O)c2cc(NC(=O)Nc3ccc(F)cc3)ccc2O1,inactive
10,C[C@H]1CN([C@@H](C)CO)C(=O)c2cc(NC(=O)CCCN(C)C)ccc2O[C@@H]1CN(C)Cc1ccc(Oc2ccccc2)cc1,inactive
11,COc1ccc(NC(=O)N(C)C[C@H]2OCCCC[C@@H](C)Oc3ccc(NC(=O)CCC(F)(F)F)cc3C(=O)N([C@H](C)CO)C[C@H]2C)cc1,inactive
12,C[C@@H]1CN([C@@H](C)CO)C(=O)Cc2cc(NC(=O)Nc3ccc4c(c3)OCO4)ccc2O[C@@H]1CN(C)Cc1ccc(Cl)c(Cl)c1,inactive
13,C[C@H]1CN([C@@H](C)CO)C(=O)c2cccc(NC(=O)Nc3ccc(C(F)(F)F)cc3)c2O[C@@H]1CN(C)C(=O)Nc1cccc2ccccc12,active
14,COc1cccc2c1C(=O)c1c(O)c3c(c(O)c1C2=O)CC(O)(C(C)=O)CC3OC1CC(N)C(O)C(C)O1.Cl (centres undefined),inactive
15,COc1ccccc1CNC(=O)C[C@@H]1C[C@H]2c3cc(NC(=O)c4cccnc4)ccc3O[C@H]2[C@@H](CO)O1,inactive
16,COc1ccc(CN(C)C[C@@H]2Oc3ccc(NC(=O)Nc4ccc(C(F)(F)F)cc4)cc3CC(=O)N([C@H](C)CO)C[C@@H]2C)cc1,active
17,CC(C)NC(=O)N(C)C[C@@H]1OCCCC[C@H](C)Oc2ccc(NC(=O)Nc3ccc(F)cc3)cc2C(=O)N([C@H](C)CO)C[C@@H]1C,inactive
18,COc1cccc(-c2cn(CC[C@H]3CC[C@H](NC(=O)CN(C)C)[C@H](CO)O3)nn2)c1,inactive
19,CCCC(=O)Nc1ccc2c(c1)OC[C@@H](C)N(C(=O)CN1CCOCC1)C[C@@H](C)[C@H](OC)CN(C)C2=O,inactive
20,C[C@@H]1CN([C@@H](C)CO)C(=O)Cc2cc(NS(=O)(=O)c3ccccc3)ccc2O[C@@H]1CN(C)Cc1ccncc1,inactive
